# According to PubChem BioAssay (NCI):
# This is part of a sample that, as a whole, favours compounds with a hit. Of some 79,000 tested, about 15% had one in any assay. Values without a mark were called inactive. Active and inactive are the calls of the source. Rule as the data show it: active = growth inhibition above about 70%; inactive = the rest.
# Key:
# [1] = NCI Yeast Anticancer Drug Screen. Data for the rad50 strain (AID 155);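 also: 0% = growth of vehicle-only cultures of the same strain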; settings: S. cerevisiae rad50 strain growth inhibition, stronger effect = higher value
# How it was run: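 Readout: growth inhibition relative to vehicle-treated cultures. Compound exposure was carried out in a genetically defined yeast strain deficient in DNA damage repair.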
# [2] = NCI Yeast Anticancer Drug Screen. Data for the mec2-1 strain (AID 157); settings: S. cerevisiae mec2-1 strain, stronger effect = higher value
# How it was run: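 Compounds were applied to mec2-1 yeast cells. Their growth was then compared with that of vehicle-treated cultures to give growth inhibition.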
# [3] = NCI Yeast Anticancer Drug Screen. Data for the sgs1 mgt1 strain (AID 161);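 also: 0% = growth of cultures given vehicle only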; settings: S. cerevisiae sgs1 mgt1 strain, stronger effect = higher value
# How it was run: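 Percent growth inhibition was derived by comparing compound-exposed mutant yeast with vehicle-exposed cultures. The strain carries alterations in DNA damage repair.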
# [4] = NCI Yeast Anticancer Drug Screen. Data for the bub3 strain (AID 167); settings: S. cerevisiae bub3 mutant strain, stronger effect = higher value
# How it was run: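 Readout: yeast growth inhibition, expressed relative to vehicle-only wells. The test organism is a mutant strain from a panel with lesions in DNA repair or checkpoint genes.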
# [5] = NCI Yeast Anticancer Drug Screen. Data for the mlh1 rad18 strain (AID 175); settings: S. cerevisiae mlh1 rad18 strain growth inhibition, stronger effect = higher value
# How it was run: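 A repair-deficient yeast strain is exposed to test compound, and growth is scored relative to vehicle-treated controls.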
# [6] = NCI Yeast Anticancer Drug Screen. Data for the cln2 rad14 strain (AID 165);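 also: 0% = growth equal to vehicle treated cultures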; settings: S. cerevisiae cln2 rad14 strain, stronger effect = higher value
# How it was run: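 Strain: cln2 rad14 yeast, altered in cell cycle control and DNA damage repair. Read-out: growth inhibition vs vehicle.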
# [7] = at 5.0 µM (retest, dose inferred, filed as 0.5)
# [8] = at 50.0 µM (retest, dose inferred, filed as 5.0)
SMILES,"growth inhibition [1, 7]","growth inhibition [1, 8]",growth inhibition ([1]; at 50.0 µM),"growth inhibition [2, 7]","growth inhibition [2, 8]",growth inhibition ([2]; at 50.0 µM),"growth inhibition [3, 7]","growth inhibition [3, 8]",growth inhibition ([3]; at 50.0 µM),"growth inhibition [4, 7]","growth inhibition [4, 8]",growth inhibition ([4]; at 50.0 µM),"growth inhibition [5, 7]","growth inhibition [5, 8]",growth inhibition ([5]; at 50.0 µM),"growth inhibition [6, 7]","growth inhibition [6, 8]",growth inhibition ([6]; at 50.0 µM)
O=C(CC(=O)c1ccccc1)c1ccccc1.O=C(CC(=O)c1ccccc1)c1ccccc1.O=C(CC(=O)c1ccccc1)c1ccccc1.[Al],2%,-3%,19.7%,5%,4%,86.4% (active),5%,2%,43.6%,4%,3%,6.55%,0%,0%,20.4%,–,–,–
O=C(O)c1ccc([Se][Se]c2ccc(C(=O)O)cc2)cc1,63%,97% (active),89.9% (active),39%,98% (active),92.8% (active),58%,99% (active),93.3% (active),41%,99% (active),91.2% (active),67%,97% (active),91.1% (active),33%,94% (active),91.5% (active)
CCC[CH2][Sn]([CH2]CCC)([CH2]CCC)[O]C(=O)C(OC)c1ccccc1 (stereo not given),100% (active),100% (active),90.5% (active),100% (active),100% (active),91.3% (active),99% (active),99% (active),91% (active),99% (active),99% (active),88.7% (active),100% (active),100% (active),89.4% (active),–,–,–
O=C([CH-]C(=O)c1ccccc1)c1ccccc1.O=C([CH-]C(=O)c1ccccc1)c1ccccc1.O=C([CH-]C(=O)c1ccccc1)c1ccccc1.[Cl-].[Hf+4],38%,95% (active),88% (active),37%,96% (active),90.2% (active),50%,95% (active),91.8% (active),64%,95% (active),90.8% (active),46%,94% (active),87.9% (active),–,–,–
CC1=NNC(=O)C1(Br)Br,-2%,21%,8.7%,-3%,9%,11.9%,2%,16%,14.2%,–,–,–,-13%,-2%,-23.8%,13%,31%,69.6%
N#C[S-].[La+3].c1cnc2c(c1)ccc1cccnc12.c1cnc2c(c1)ccc1cccnc12.c1cnc2c(c1)ccc1cccnc12,97% (active),98% (active),91.9% (active),99% (active),99% (active),94.4% (active),99% (active),99% (active),93.5% (active),99% (active),99% (active),92.1% (active),98% (active),98% (active),91.3% (active),95% (active),98% (active),92.7% (active)
CN(C)c1ccc(C2N(Cc3ccc(N(CCCl)CCCl)cc3)CCCN2Cc2ccc(N(CCCl)CCCl)cc2)cc1,1%,86% (active),52.5%,-18%,55%,5.2%,-1%,79% (active),76.7% (active),0%,95% (active),3.5%,-1%,99% (active),32.9%,-1%,65%,-6.3%
CN(C)[PH+](N(C)C)N(C)C.CN(C)[PH+](N(C)C)N(C)C.[C-]#[O+].[C-]#[O+].[C-]#[O+].[C-]#[O+].[C-]#[O+].[C-]#[O+].[Co].[Co].[Hg],3%,16%,98.2% (active),3%,16%,99.7% (active),1%,9%,99.6% (active),–,–,–,5%,20%,98.8% (active),-3%,2%,99.2% (active)
CNP(=O)(Oc1cc(Cl)c(Cl)cc1Cl)N1CCN(c2ccccc2)CC1 (stereo not given),12%,81% (active),98.8% (active),36%,48%,98% (active),8%,72% (active),98% (active),11%,86% (active),97.5% (active),-5%,91% (active),97.4% (active),25%,53%,97.8% (active)
O=C([CH-]C(=O)c1ccccc1)c1ccccc1.O=C([CH-]C(=O)c1ccccc1)c1ccccc1.[CH2-]CCC.[CH2-]CCC.[Sn+4],83% (active),98% (active),90.3% (active),91% (active),99% (active),93.2% (active),86% (active),58%,93% (active),90% (active),93% (active),91.8% (active),92% (active),99% (active),90% (active),–,–,–
Nc1nc2ncnc(N)c2nc1-c1ccc(N(CCCl)CCCl)cc1,-2%,46%,55.7%,-3%,38%,46%,-3%,54%,85.4% (active),-1%,40%,13.7%,-5%,35%,68.8%,6%,18%,16.4%
O=C(O)C1CC2c3ccccc3C1([N+](=O)[O-])c1ccccc12 (stereo not given),0%,8%,14.2%,-1%,4%,1.45%,0%,7%,31.1%,–,–,–,0%,8%,21.1%,-3%,15%,41%
COc1cc([N+](=O)[O-])c2ncccc2c1[N+](=O)[O-],-1%,23%,85% (active),-5%,13%,52.4%,-2%,26%,74.5% (active),-11%,12%,39.4%,13%,45%,93.6% (active),-5%,-9%,53.6%
O=C1C=C(N2CC2)C(=O)C(N2CC2)=C1N1CC1,97% (active),98% (active),99.2% (active),98% (active),99% (active),99.2% (active),97% (active),98% (active),98.8% (active),97% (active),97% (active),99.2% (active),98% (active),98% (active),99% (active),99% (active),98% (active),99% (active)
O=C([CH-]C(=O)c1ccccc1)c1ccccc1.O=C([CH-]C(=O)c1ccccc1)c1ccccc1.[La+3].[OH-].[OH3+],24%,24%,92% (active),23%,23%,93.5% (active),27%,27%,93.7% (active),37%,37%,91.2% (active),25%,25%,88.2% (active),–,–,–
O=c1c2ccccc2[nH]c(=S)n1-c1cccc(C(F)(F)F)c1,65%,69%,72.2% (active),49%,59%,76.3% (active),55%,59%,77% (active),71% (active),77% (active),77.7% (active),79% (active),81% (active),69.2%,52%,48%,61.7%
CC[CH2][Pb]([CH2]CC)([CH2]CC)[NH]S(=O)(=O)c1ccc(C)cc1,99% (active),99% (active),99.5% (active),99% (active),100% (active),99.7% (active),99% (active),99% (active),99.6% (active),100% (active),100% (active),99.5% (active),99% (active),100% (active),99.5% (active),98% (active),99% (active),97.9% (active)
S=C1NCCN1,1%,65%,12.2%,-4%,15%,14.7%,0%,35%,-17.6%,-1%,21%,-2.65%,2%,51%,4.95%,5%,14%,38.5%
CC(=O)[O-].CC(=O)[O-].O=C([CH-]C(=O)c1ccccc1)c1ccccc1.[Nd+3].[OH3+],33%,33%,91.6% (active),27%,27%,91.9% (active),30%,30%,93% (active),27%,27%,91% (active),24%,24%,88.8% (active),–,–,–
Cc1cccc(C)c1N=C(N)N[N+](=O)[O-],45%,96% (active),89.5% (active),53%,97% (active),90.3% (active),90% (active),98% (active),–,27%,97% (active),–,33%,99% (active),88% (active),57%,98% (active),–
